# Data taken from PubChem BioAssay (EPA / NIEHS).
# Inconclusive results are not listed. Calls of active or inactive are those of the source. The calls were made as follows: active = hit-call score of the fitted dose curve at least 0.9, where 1 is the maximum; inconclusive = response in the unintended direction; inactive = score below 0.9.
# Target: rat Neurokinin-1 Receptor (NK1), Tacr1 (gene 24807) (UniProt P14600)
# Experiment: NVS_GPCR_rNK1: NovaScreen (NVS) G Protein-Coupled Receptor Assay for rat Neurokinin-1 Receptor (NK1) (AID 2283309)
# Method: NVS_GPCR_rNK1 is a biochemical, single-readout assay that uses extracted gene-proteins from Rat submaxillary gland membranes in a tissue-based cell-free assay. Measurements were taken 1 hour after chemical dosing in a 48-well plate.NVS_GPCR_rNK1 is one of one assay component(s) measured or calculated from the NVS_GPCR_rNK1 assay. It is designed to make measurements of radioligand binding, a form of binding reporter, as detected with scintillation counting signals by Filter-based radiodetection technology.Data from the assay component NVS_GPCR_rNK1 was analyzed into 1 assay endpoint. This assay endpoint, NVS_GPCR_rNK1, was analyzed in the positive analysis fitting direction relative to DMSO as the negative control and baseline of activity. Using a type of binding reporter, loss-of-signal activity can be used to understand changes in the binding as they relate to the gene Tacr1. Furthermore, this assay endpoint can be referred to as a primary readout, because the performed assay has only produced 1 assay endpoint. To generalize the intended target to other relatable targets, this assay endpoint is annotated to the gpcr intended target family, where the subfamily is rhodopsin-like receptor.
# Binding assays used specific radioligands (tritiated, iodinated) with non-radioactive competitive displacement ligands in agonist or antagonist protocols (as indicated) and various reference compounds and inhibitors to titrate specific binding to receptors and transporters. Most enzyme assays (CYPs, kinases, phosphatases, proteases, HDACs) used recombinant protein and specific substrates (fluorescence mostly, some colorimetric and radioactive) and inhibitors, followed by a biochemical separation of substrate and product. All assays for the biochemical HTS were initially run in duplicate at a single concentration (10 uM for CYP450 assays and 25 uM for all others). […] Each assay was run with positive and negative controls, and concurrent controls on every plate. The follow-up (secondary) screen tested active chemical-pairs in concentration series, as well as a few additional assays not tested in the primary screen, some selected negative inactives, and several cases re-run in the concentration series for confirmatory purposes.
# Chain of rat Neurokinin-1 Receptor (NK1), Tacr1 (gene 24807) (P14600 whole entry, looked up): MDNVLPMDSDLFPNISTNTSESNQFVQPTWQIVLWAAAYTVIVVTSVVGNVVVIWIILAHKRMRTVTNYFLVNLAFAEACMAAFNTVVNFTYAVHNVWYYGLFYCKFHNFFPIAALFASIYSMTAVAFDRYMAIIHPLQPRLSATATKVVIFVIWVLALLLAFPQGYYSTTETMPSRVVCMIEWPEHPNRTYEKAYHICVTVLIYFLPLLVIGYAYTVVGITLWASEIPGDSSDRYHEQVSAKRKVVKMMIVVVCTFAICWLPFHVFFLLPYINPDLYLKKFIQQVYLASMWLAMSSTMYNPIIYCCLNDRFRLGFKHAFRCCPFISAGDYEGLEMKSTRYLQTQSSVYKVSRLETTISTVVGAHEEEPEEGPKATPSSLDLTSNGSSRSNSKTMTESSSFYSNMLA
Compound,outcome,AC50
O=c1c(-c2ccc(O)cc2)coc2cc(O)ccc12,inactive,
O=C(O)Cc1cc(I)c(Oc2cc(I)c(O)c(I)c2)c(I)c1,inactive,
CC#C[C@]1(O)CC[C@H]2[C@@H]3CCC4=CC(=O)CCC4=C3[C@@H](c3ccc(N(C)C)cc3)C[C@@]21C,inactive,
CC(C)CCCCCCOC(=O)CCCCC(=O)OCCCCCCC(C)C,inactive,
O=C(O)c1ccccc1C(c1ccc(O)cc1)c1ccc(O)cc1,inactive,
O=C(OCCOCCOC(=O)c1ccccc1)c1ccccc1,inactive,
CCCOc1sc(C(=O)N2CCC(c3cc(CN)ccc3F)CC2)c(C)c1Br,,23.2 µM (active)
CCC(=C(c1ccc(O)cc1)c1ccc(OCCN(C)C)cc1)c1ccccc1,inactive,
CC(=O)NC1(c2cccc(F)c2)CCN(CC[C@@]2(c3ccc(Cl)c(Cl)c3)CN(c3ccccc3)C(=O)CO2)CC1,,14.5 µM (active)
NC(=O)N(O)[C@@H]1C=C[C@H](Oc2cccc(Oc3ccc(F)cc3)c2)C1,inactive,
